This is a sample that favours compounds with a hit; in the whole collection about 8.8% have one here.
KB-V1 cytotox = qHTS assay for MDR1-selective chemotherapeutics: Primary screen using the drug-selected MDR subline cells KB-V1; KB-V1 MDR cells viability, CellTiter-Glo, 72 h; Potency, µM (highest dose often 46.1 µM), most hits filed as cytotoxic; hit rate 3.4% among 400,000; AID 1347076, 2019; note: nearly all actives have a fitted effect of over 60% in size
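Drug-selected KB-V1 cells, grown in DMEM lacking phenol red with 10% FBS, receive compound titrations; after three days at 37 degrees C, surviving cell ATP is quantified by CellTiter-Glo luminescence and responses normalized and curve-fitted.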
HT1080 IDH1KD tx = qHTS for induction of synthetic lethality in tumor cells producing 2HG: qHTS for the HT-1080-IDH1KD cell line. HT-1080 IDH1 knockdown viability, ATP luminescence, 48 h. Potency, µM (highest dose often 46.1 µM), most hits filed as cytotoxic. hit rate 2% among 360,000
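Viability of IDH1-knockdown HT-1080 fibrosarcoma cells was assessed by CellTiter-Glo after 48 h at 37 °C with titrated compound; concentration-effect curves were classified by fit quality and response size.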
KB-3-1 tox = qHTS assay for MDR1-selective chemotherapeutics: Primary screen using the parental adenocarcinoma cell KB-3-1; KB-3-1 viability, CellTiter-Glo ATP luminescence, 72 h; Potency, µM (doses to about 46.1 µM), usual class: cytotoxic; hit rate 1.4% among 400,000; note: nearly all actives have a fitted effect of over 60% in size
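Using CellTiter-Glo luminescence, growth of non-resistant KB-3-1 adenocarcinoma cells is assessed 72 h after pin-tool compound addition at 37 °C. Normalized responses across the concentration series yield fitted curves.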
IL1B secr inh = qHTS for Inhibitors of Inflammasome Signaling: IL-1-beta AlphaLISA Primary Screen | AID 743279, 2014 | activity change, % at 57.5 µM | THP-1 LPS/ATP IL-1B secretion, AlphaLISA, 16 h; active compounds read low | hit rate 4.7% among 360,000; in the data active = activity change below about -50%; inconclusive = mostly about -30% to -49%
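THP-1 cells pretreated 1 hr with compounds (up to 57.5 uM final), then stimulated with LPS (250 ng/mL final) plus ATP (1.25 mM final); secreted IL-1B measured by AlphaLISA after 16 hr, decreased signal indicating inhibition.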
HT1080NT lethal = qHTS for induction of synthetic lethality in tumor cells producing 2HG: qHTS for the HT-1080-NT fibrosarcoma cell line; HT-1080-NT fibrosarcoma viability, CellTiter-Glo ATP luminescence, 48 h; Potency, µM (doses to about 46.1 µM), usual class: cytotoxic; hit rate 1.6% among 360,000; AID 686970, 2013;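 note: NT is the 2HG producing partner of a matched IDH1 knockdown line; nearly all actives have a fitted effect of over 55% in size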
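HT-1080-NT; 750 cells/well; 5% FBS RPMI; 48 h compound, 37 degrees C; CellTiter-Glo luminescence; curve fitting and curve-class assignment.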
Large screens that a line does not name were inactive. Unless noted, calls come from the whole dose curve; as a rule, active = well fitted curve in the direction sought with a large enough effect; inconclusive = small, poorly fitted or top-dose-only effect, or another doubt; inactive = no such curve, though single readings can be large; an effect the other way counts as inactive or inconclusive.

COc1ccccc1NC(=O)C(=O)N/N=C(\C)CC(=O)Nc1ccccc1C(F)(F)F	none
Cc1noc(NS(=O)(=O)c2ccc(NC(=O)NC(C)(C(F)(F)F)C(F)(F)F)cc2)c1C	none
CCC(CC)c1nnc(NC(=O)c2cccc(S(=O)(=O)N3CCc4ccccc43)c2)s1	KB-V1 cytotox 15µM
COc1ccccc1OC(C)C(=O)N1CCN(CCc2ccccn2)CC1 (stereo unspecified)	none (no result: HT1080 IDH1KD tx, IL1B secr inh, HT1080NT lethal)
Cc1nn(C)c(C(=O)Sc2cccc(Cl)c2)c1[N+](=O)[O-]	none
Nc1nc(N)c2nc(CNc3ccc(C(=O)NC(CCC(=O)O)C(=O)O)cc3)cnc2n1 (stereo unspecified)	none (no result: HT1080 IDH1KD tx, IL1B secr inh, HT1080NT lethal)
CCC(CC)C(=O)N1N=C(c2ccc(NS(C)(=O)=O)cc2)CC1c1ccccc1 (stereo unspecified)	KB-V1 cytotox inconclusive
CCOc1ccc(-n2c(/C=C/c3cccc(F)c3)nc3cc(OC)c(OC)cc3c2=O)cc1	KB-3-1 tox inconclusive (no result: HT1080 IDH1KD tx, IL1B secr inh, HT1080NT lethal)
COc1ccc(Cc2noc(=O)[nH]2)cc1	none
COC(=O)C1=C(C)NC2=C(C(=O)CC(c3cccs3)C2)C1c1ccsc1 (stereo unspecified)	KB-V1 cytotox 7.3µM, HT1080 IDH1KD tx inconclusive, KB-3-1 tox inconclusive
CCCCn1c(=O)nc2n(-c3ccccc3)c3ccccc3cc-2c1=O	KB-V1 cytotox 10µM, KB-3-1 tox inconclusive
Cc1cccc(CSC(Nc2ccc(F)cc2)=C(C#N)C#N)c1	KB-V1 cytotox inconclusive, KB-3-1 tox 16µM, HT1080NT lethal inconclusive
O=C(C1CCC1)N1CCc2cc(S(=O)(=O)NCc3ccc(F)cc3)ccc21	none (no result: HT1080 IDH1KD tx, IL1B secr inh, HT1080NT lethal)
CCN(CC)C(=O)c1sc2nc(N3CCOCC3)c3c(c2c1N)CCCC3	KB-V1 cytotox 4.6µM
CC(C)C(=O)C1=Cc2cc([N+](=O)[O-])ccc2OC1N1CCOCC1 (stereo unspecified)	none
N#C/C(=C/c1cccc(C(F)(F)F)c1)c1nc(CCN2C(=O)c3ccccc3C2=O)cs1	KB-V1 cytotox 21µM
C=CCNc1nc2cc(-c3ccc(C(=O)N4CCOCC4)cc3)sc2c(=O)n1C	HT1080 IDH1KD tx inconclusive, KB-3-1 tox inconclusive, HT1080NT lethal inconclusive
C/C(=N\Nc1ccccn1)c1ccc2c(c1)OCO2	none
COc1ccc(C(=O)Nc2nnc(-c3cccs3)s2)cc1	KB-V1 cytotox inconclusive, HT1080 IDH1KD tx inconclusive, KB-3-1 tox 5.2µM
Cn1c(=O)c2c(nc(SCCN3CCOCC3)n2Cc2cccc3ccccc23)n(C)c1=O	KB-V1 cytotox 4.11µM, HT1080 IDH1KD tx inconclusive
COc1ccc(Br)cc1CSC(=N)N	IL1B secr inh -88
CCC(C)(C)n1nnnc1C(c1cc2ccc(OC)cc2[nH]c1=O)N1CCc2ccccc21 (stereo unspecified)	HT1080 IDH1KD tx 11µM, HT1080NT lethal inconclusive
O=C(NCc1cccnc1)c1ccc(NC(=O)c2ccc([N+](=O)[O-])cc2)cc1	HT1080 IDH1KD tx 15µM, HT1080NT lethal inconclusive
CCOc1cc(C2c3c(oc4cc(C)c(Cl)cc4c3=O)C(=O)N2Cc2ccco2)ccc1O (stereo unspecified)	KB-V1 cytotox 1.84µM, KB-3-1 tox inconclusive
COc1ccc(-c2noc(CSc3nnc(C)n3-c3cccc(C)c3)n2)cc1	none (no result: HT1080 IDH1KD tx, IL1B secr inh, HT1080NT lethal)
O=C(/C=C/C=C/c1ccccc1)CC1(O)C(=O)N(CCc2ccccc2)c2ccccc21 (stereo unspecified)	IL1B secr inh -100.1
COc1ccc(Nc2nc3cc(C)ccc3cc2C#N)c(OC)c1	HT1080 IDH1KD tx inconclusive, KB-3-1 tox 2.1µM
COc1ccc(C(=O)/C(=C\c2ccco2)N2C=CC=CC2=C(C#N)C#N)cc1	KB-V1 cytotox 7.3µM, HT1080 IDH1KD tx 2.9µM, KB-3-1 tox inconclusive, IL1B secr inh -96, HT1080NT lethal inconclusive
CCC(CC)C(=O)OCC(=O)Nc1cc(OC)c([N+](=O)[O-])cc1C	KB-V1 cytotox inconclusive
FC(F)Sc1ccc(-n2cc(-c3ccc(Cl)cc3)[n+]3c2CCC3)cc1	KB-3-1 tox 18µM
CCC(=O)N1CCN(c2ccccc2NC(=O)c2ccc([N+](=O)[O-])o2)CC1	KB-V1 cytotox inconclusive, KB-3-1 tox inconclusive, IL1B secr inh -55, HT1080NT lethal inconclusive
COc1ccccc1C(=O)NC(C)C(c1cccs1)N1CCN(C)CC1 (stereo unspecified)	KB-V1 cytotox 18µM
CC(C)CN(C(=O)COC(=O)c1ccc2c(c1)OCCO2)c1c(N)n(Cc2ccccc2)c(=O)[nH]c1=O	none
CCN(C(=O)CSc1ccc2ccccc2n1)C1CCCCC1	KB-V1 cytotox 18µM, KB-3-1 tox inconclusive, IL1B secr inh -69
CCn1c(=O)n(CC)c2cc(N3CCCC3)c(NC(=O)c3ccccc3OC)cc21	HT1080 IDH1KD tx inconclusive, IL1B secr inh -52.7, HT1080NT lethal inconclusive
COc1ccc([N+](=O)[O-])cc1NCc1ccccc1C	HT1080 IDH1KD tx inconclusive
Cc1ccc(C(=O)CSc2nc(C(C)C)nc3ccccc23)cc1	none
Cc1ccc(-c2[nH]ncc2/C=C(\C#N)C(=O)NC2CCCCC2)cc1	HT1080 IDH1KD tx inconclusive, IL1B secr inh -58.8, HT1080NT lethal inconclusive
CCCNC(=O)c1cn(CC)c2cc(N3CCN(C(=O)c4ccco4)CC3)c(F)cc2c1=O	none
CCCOP(=O)(c1ccc(N(C)C)cc1)C(Nc1ccccc1)c1ccc(C)cc1 (stereo unspecified)	KB-V1 cytotox 21µM, HT1080 IDH1KD tx 15µM, HT1080NT lethal inconclusive
CCC[C@@H](CN1CCC[C@H]1CN1C(N)=NC[C@H]1C(C)C)N1C[C@@H](Cc2ccccc2)N(CCCC2CCCC2)C1=N	IL1B secr inh -63.5
O=C(NCCNC(=O)c1ccc(-c2cccc(Cl)c2)o1)c1cnccn1	none
CN1c2ccccc2C(C)(C)C12CC(c1cccc(S(=O)(=O)N3CCCC3)c1)=NO2 (stereo unspecified)	KB-V1 cytotox 6.5µM, KB-3-1 tox inconclusive
CC(OC(=O)c1ccccc1OCC(=O)Nc1ccc(Br)cc1)C(=O)NC1CCCC1 (stereo unspecified)	none (no result: KB-V1 cytotox, KB-3-1 tox, IL1B secr inh)
Cc1ccc2nc(-c3ccc(NS(=O)(=O)c4ccc(F)c(F)c4)cc3)sc2c1	HT1080 IDH1KD tx inconclusive, IL1B secr inh -51, HT1080NT lethal inconclusive
O=C(c1ccccc1F)n1c2c(c3ccccc31)CCCC2	KB-V1 cytotox inconclusive, HT1080 IDH1KD tx 14.6µM, KB-3-1 tox inconclusive, HT1080NT lethal inconclusive
COc1ccccc1NC(=S)N=Nc1c(O)[nH]c2ccc(Br)cc12	KB-V1 cytotox inconclusive, KB-3-1 tox 2.31µM
COC(=O)Nc1ccc2c(c1)N(C(=O)CCN(C)C)c1ccccc1CC2	KB-3-1 tox inconclusive, IL1B secr inh -57
